Here are results for 55 compounds from ChEMBL document CHEMBL4513216, “Probing the Open Global Health Chemical Diversity Library for Multistage-Active Starting Points for Next-Generation Antimalarials” (ACS Infect Dis, 2020).

Hit rate of the full screen: of about 69,000 compounds, about 8,600 (12%) showed an effect of 50% or more. This excerpt belongs to a sample that is enriched for strong results.

The assay has as its system Plasmodium berghei. The assay can be described thus: Screen against P. berghei liver stage (PbLuc), transformed with Luciferase, at 10uM. The class given is functional, HepG2. The settings on record: tested at 10 uM.
Regarding `CC1CCN(C(=O)CSc2nc3c(cnn3CCO)c(=O)[nH]2)CC1`, the INHIBITION is on record as 38.6%.

With `O=C1CC(c2cccnc2)C2(CCN(C(=O)c3ccncc3)CC2)N1` (stereo not given), the INHIBITION is on record as 33.5%.

In the case of `CN(C)Cc1cnc2n1CCN(C(=O)C1CC=CC1)CC2`, the INHIBITION was 36.9%.

`COc1ccc(C2CCCN2Cc2ccc(S(=O)(=O)N(C)C)o2)cc1` (stereo not given): the INHIBITION is reported as 37.4%.

Turning to `Cc1nc(C(C)C)sc1C(=O)NCCNc1ncccc1C#N`, the INHIBITION amounted to -29.1%.

For the compound `CNc1nc(CNC(=O)Nc2cccc(Cl)c2OC)cs1`, the INHIBITION is 3.263%.

As for `COc1cccc(OCC2CCCN(Cc3ncc[nH]3)C2)c1` (stereo not given), the INHIBITION is reported as 22.6%.

In the case of `CC(=O)NC[C@]1(O)CCN(C(=O)c2ccc(C)c(F)c2)C[C@H]1O`, the INHIBITION was -7.79%.

Consider `COc1cccc(N2CCN(CC(O)c3ccc(C)cc3)CC2)c1` (stereo not given), for which the INHIBITION came out at 17.4%.

For `CN(C)CC1CN(Cc2ccsc2)Cc2nccn2C1` (stereo not given), the INHIBITION was found to be 31.8%.

For the compound `CC(=O)c1cccc(NC(=O)CN2CCCCC2C2OCCO2)c1` (stereo not given), the INHIBITION was determined as 1.81%.

Regarding `COC(=O)c1cc2c(OC)c(OC)c(OC)cc2[nH]1`, the INHIBITION turned out to be 32.2%.

For the compound `Cc1csc(C(C#N)C(=O)Nc2ccccc2)n1` (stereo not given), the INHIBITION is 8.08%.

In the case of `COc1cc(CNCc2ccco2)ccc1OCCO`, the INHIBITION was determined as 10.6%.

For `Cn1nccc1-c1nc2c(cc1C(=O)O)CCN(C(=O)C1CC1)CC2`, the INHIBITION is reported as 72.3%.

As to `CN(Cc1cccs1)C1CCC[C@@H]2CN(C(N)=O)C[C@H]12` (stereo not given in full), the INHIBITION is on record as 39.3%.

`CCCc1nc(N2CCCC(CCOC)C2)c2cnn(C)c2n1` (stereo not given): the INHIBITION was 40.6%.

On to `COCc1nn(C)c2c1CCN(Cc1cnn(C)c1)C2`, for which the INHIBITION stood at -17.1%.

Take `COCCOc1ccnc(-c2noc([C@@H]3CCCN3CC3CC3)n2)c1`: the INHIBITION is reported as 18.4%.

For the compound `Cn1cc(CN2CC[C@]3(C[C@H](Oc4ccccn4)CO3)C2)cn1`, the INHIBITION amounted to 51.4%.

`CC(C)n1nc2c(cc1=O)CN(Cc1nnc(C3CC3)o1)CC2`: the INHIBITION is listed as -25.9%.

As to `Cc1noc(C)c1CN1CCn2cc(CN3CCCC3)nc2C1`, the INHIBITION is recorded as -15.2%.

For `Cc1ccccc1N1CC(C)N(C(=O)CCn2cccn2)CC1=O` (stereo not given), the INHIBITION is 64.5%.

With `Cc1ncc(CN(C)C2CCCN(c3cccnn3)C2)s1` (stereo not given), the INHIBITION amounted to 58.3%.

For the compound `Cc1cc(=O)c(C(=O)N2CCN(C)c3ccccc3C2)c[nH]1`, the INHIBITION is 43.9%.

Consider `COc1ccc(C[C@H]2CN(C(=O)c3ccncc3)CC[C@@H]2OC)cc1`, for which the INHIBITION is recorded as 34.1%.

Turning to `Cc1noc(C2CCCN(C(=O)c3cc(-c4ccccc4)on3)C2)n1` (stereo not given), the INHIBITION was 47.7%.

Take `CN(C)c1nc2c(c(N3CCC(O)CC3)n1)CN(CC1CCOC1)CC2` (stereo not given): the INHIBITION worked out at 60.1%.

In the case of `Cc1nc(O)c2c(n1)CCN(Cc1cc(C)sc1C)CC2`, the INHIBITION was 60.1%.

In the case of `COCC(=O)N1CCCC1c1cccc(Nc2ncc(C)s2)n1` (stereo not given), the INHIBITION is reported as 42.4%.

For `CN(C)c1nccc(N2CCO[C@H]3CN(Cc4nccn4C)C[C@H]32)n1`, the INHIBITION came out at 80.2%.

On to `CC(C)CN1CCCC2(CCN(c3ccccn3)C2)C1` (stereo not given), for which the INHIBITION is on record as 21.7%.

As to `CC1(C(=O)NCc2cccc(C(F)(F)F)c2)CCOCC1`, the INHIBITION stood at 15.9%.

Regarding `CCc1noc(CN(C)CC(c2cccs2)N2CCOCC2)n1` (stereo not given), the INHIBITION is on record as 60.5%.

In the case of `CCOC(=O)CNC(=O)C1OC(c2ccccc2)=NN1C(C)=O` (stereo not given), the INHIBITION is -19.1%.

Regarding `CN(C)S(=O)(=O)N1CC(c2nc(N)ncc2-c2ccc(F)cc2)C1`, the INHIBITION is on record as -20.6%.

`COCCOc1ccc(CNc2nc3ccccc3o2)cn1`: the INHIBITION was -11.5%.

Regarding `Cc1nc(N(C)C)nc(NCCc2ccccn2)c1C`, the INHIBITION is given as -43.6%.

Take `O=C(c1ccc2c(c1)CCCC2)N1CCn2ncnc2C1`: the INHIBITION was -0.275%.

In the case of `CCC(CC)C(=O)NCC1(NC(C)c2ccccc2)CCOCC1` (stereo not given), the INHIBITION came out at 59.3%.

Regarding `Cc1nc(CN2CCCC2c2nc(C(C)C)no2)cs1` (stereo not given), the INHIBITION turned out to be 36.8%.

On to `CCNC(=O)N1CCc2ccc(NC(=O)NCC3CC3)cc21`, for which the INHIBITION was found to be 10.7%.

`CC(=O)NCc1nnn2c1CN(c1ncccn1)CCC2`: the INHIBITION was 54.8%.

Turning to `O=C(C1CCCC1)N1CCCC(c2nc(O)cc(-c3ccncc3)n2)C1` (stereo not given), the INHIBITION stood at 18.3%.

With `CC(C(=O)NCCOc1ccc2c(c1)CCC2)n1cncn1` (stereo not given), the INHIBITION is -81.3%.

With `O=C(Nc1ccccc1)[C@H]1C[C@H]2CN(Cc3cccnc3)C[C@@H]1O2`, the INHIBITION turned out to be 59%.

Turning to `CC(=O)Nc1ncc(S(=O)(=O)Nc2ccc(C)cc2)s1`, the INHIBITION is listed as 77.2%.

Turning to `CC(C)c1nc(CN2CCN(C(=O)CC3CCCCC3)CC2)no1`, the INHIBITION was determined as -3.21%.

As for `Cc1cncc(C(=O)N2CCCC(O)(CN(C)C)CC2)c1` (stereo not given), the INHIBITION was -5.78%.

For `CCOc1ccnc(N2CCN(C(=O)c3cn[nH]c3C)CC2)n1`, the INHIBITION is given as -11.4%.

In the case of `O=C(NS(=O)(=O)c1ccc(Cl)cc1F)c1cccc2c1OCCO2`, the INHIBITION is 50%.

As to `CC(C)Cc1nc(OCC#N)c(C#N)c2c1CCC2`, the INHIBITION is listed as 44.9%.

Regarding `COCCN1CCN(CC(O)c2ccc(OC(F)(F)F)cc2)CC1` (stereo not given), the INHIBITION is reported as -24.2%.

Regarding `CC(C)NC(=O)CN(C)C(=O)c1c(Cl)c2ccccc2n1C`, the INHIBITION is reported as 15.8%.

In the case of `Nc1nccnc1CC1CCCN(Cc2cccc3[nH]ccc23)C1` (stereo not given), the INHIBITION is listed as -1.16%.
